D1 antagonist: blocks dopamine activation of the human D1 receptor; activity change, negative = inhibition, % at 10 µM; HEK293 TREx D1 cells, calcium flux, dopamine EC80; stronger effect = lower value; P21728; 3.2% of 360,000 active; in the data active means activity change below about -30%
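Kinetic fluorescence of a calcium dye serves as the read-out. D1-expressing Hek293 Trex cells, induced overnight at 30 C, are exposed to compound for 180 s before an EC80 dopamine addition, then read 180 s further.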
D1 potentiator: human D1 dopamine receptor positive modulation; P21728; HEK293 TREx D1 cells, calcium flux, dopamine EC20 potentiation; potentiation, % at 10 µM; 0.036% of 360,000 active; in the data active means potentiation above about 30%
TRHR agonist-1: activates the human TRH receptor; P34981; TRHR cells, calcium flux fluo-8, FDSS agonist mode; activation, % at 2 µM; 0.18% of 360,000 active
Target sequence (P34981 whole entry, looked up): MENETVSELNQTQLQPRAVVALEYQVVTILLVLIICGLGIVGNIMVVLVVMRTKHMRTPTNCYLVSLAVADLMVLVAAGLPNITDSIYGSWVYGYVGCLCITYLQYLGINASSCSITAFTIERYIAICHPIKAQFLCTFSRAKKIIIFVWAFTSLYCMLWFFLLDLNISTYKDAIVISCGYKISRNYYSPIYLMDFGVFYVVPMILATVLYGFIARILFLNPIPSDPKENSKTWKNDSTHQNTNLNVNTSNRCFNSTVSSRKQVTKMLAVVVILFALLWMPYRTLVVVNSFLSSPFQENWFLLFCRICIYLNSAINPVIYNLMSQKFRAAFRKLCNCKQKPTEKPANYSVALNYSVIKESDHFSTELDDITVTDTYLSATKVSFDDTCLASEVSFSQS
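Agonist-mode FDSS calcium read (Ex 480/Em 530, 1 s cycles) in 1536-well TRHR cells with fluo-8 dye, after 10-cycle baseline and 23 nL compound addition; TRH at EC20 (10 nM final) added afterwards for the enhancer phase.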
D1 ag: agonists of human D1 dopamine receptor; P21728; HEK293 T-REx D1 cells, calcium flux, agonist mode; activation, % at 2 µM; 1% of 360,000 active; AID 504660
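Tetracycline-induced HEK293 TREx D1 cells, force-coupled to calcium signalling, were dye-loaded with a no-wash calcium kit. Compound was pin-added after a 10 s baseline. Fluorescence was read kinetically at 1 cycle/s for 180 s, with calcium rises flagged as agonism.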
TRHR enhancer-1: allosteric enhancers of human TRH receptor; TRHR cells, fluo-8 calcium fluorescence, EC20 TRH enhancement; AID 493056; enhancement, % at 2 µM; 0.66% of 360,000 active; P34981; in the data active means enhancement above about 30%
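TRHR-expressing cells loaded with fluo-8 calcium dye were read kinetically (ex 480/em 530) during compound addition, then stimulated with an EC20 of TRH (10 nM final). Enhancement of the Gq-mediated intracellular calcium response was scored.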
TRHR enhancer-2: confirmation of human TRH receptor allosteric enhancers. shares compounds with TRHR enhancer-1. TRH receptor cell assay, enhancer confirmation qHTS. activity change, negative = inhibition, % at 46.1 µM. 970 tested, under 10 active. AID 493076; active means well fitted curve in the direction sought with a large enough effect; inconclusive means small, poorly fitted or top-dose-only effect, or another doubt; inactive means no such curve, though single readings can be large; an effect the other way counts as inactive or inconclusive;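 further: compound effect scored on response to added TRH at EC20 of 10 nM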
TRHR agonist-2: confirmation of human TRH receptor agonists; shares compounds with TRHR enhancer-1; TRHR-expressing cells, agonist activation read-out; Potency, µM (highest dose often 46.1 µM), actives largely listed as activators; 8% of 970 active; AID 493078; active means well fitted curve in the direction sought with a large enough effect; inconclusive means small, poorly fitted or top-dose-only effect, or another doubt; inactive means no such curve, though single readings can be large; an effect the other way counts as inactive or inconclusive; further: nearly all actives have a fitted effect of over 75% in size
Each line names hits and unclear results; the compound was inactive in the other large screens (follow-up assays come after a bar, where shown). The list is not random: actives were taken first. Their share in the collection is about 4.6%. Unless noted, no stated cut-off is given here; in the data, active means activation above about 30%; inactive means the rest.

C=C[C@@H]1c2ccccc2N(S(=O)(=O)c2ccc(C)cc2)[C@H](c2ccc(OC(C)=O)cc2)C1(C#N)C#N	none
CCCCOc1ccc(C(=O)NCc2cn3cccc(C)c3n2)cc1	none
COc1ccc(-c2cc(C(=O)NCCN3CCOCC3)c3cc(C(C)C)ccc3n2)cc1	TRHR enhancer-1 46.6 | TRHR enhancer-2 inactive | TRHR agonist-2 inactive
CN(C)CCCNc1oc(-c2ccccc2Cl)nc1S(=O)(=O)c1ccc(F)cc1	TRHR enhancer-1 57.2 | TRHR enhancer-2 inconclusive | TRHR agonist-2 inconclusive
Cn1nnnc1Sc1ncnc2scc(-c3ccccc3S(C)(=O)=O)c12	none
CCOC(=O)/C(C#N)=C\c1ccc(O)c(OC)c1	none
COC(=O)c1cc(S(=O)(=O)N2CCN(c3ccc(OC)cc3)CC2)c[nH]1	none
CCOc1ccc(C2NC(=O)Cc3cc(OC)c(OC)cc32)cc1 (stereo unspecified)	none
CCCn1c(SCC(=O)N2CCCCC2)nnc1C(C)C	TRHR agonist-1 32.0 | TRHR enhancer-2 inactive | TRHR agonist-2 inactive
COc1cccc(CNC(=O)c2nn(-c3ccccc3Cl)nc2CO)c1	none
CCC(COC)NC(=O)CCc1nnc(Cc2c[nH]c3ccccc23)o1 (stereo unspecified)	none
CN(C(=O)c1cnc(N2CCOCC2)c2ccccc12)c1ccccc1F	none
Cc1cc(C)nc(NS(=O)(=O)c2ccc(NC(=O)COc3ccccc3)cc2)n1	none
COc1ccc(C(=O)/C=C/c2cn(CC(O)CN3CCCCCC3)c3ccccc23)cc1OC (stereo unspecified)	none
COc1cc(NC(=S)NCCc2c[nH]c3ccccc23)c(OC)cc1Cl	TRHR enhancer-1 48.9 | TRHR enhancer-2 inactive | TRHR agonist-2 inactive
CCCCCC1CC(=O)N(Cc2ccccc2)C(=O)N1 (stereo unspecified)	TRHR enhancer-1 69 | TRHR enhancer-2 inactive | TRHR agonist-2 inactive
Cc1ccc(Cl)cc1-n1nnc(-c2nc(-c3ccc4c(c3)OCO4)no2)c1C	none
N#Cc1ccc(-c2cccnc2)nc1SCC(=O)c1ccccc1	TRHR agonist-1 37.7, D1 ag 108.4 | TRHR enhancer-2 inactive | TRHR agonist-2 inactive
CC(C)c1ccc(N2C(=O)CSC23C(=O)N(Cc2ccccc2)c2ccccc23)cc1 (stereo unspecified)	none
CCN(CC)S(=O)(=O)c1ccc(C(=O)N(c2ccc(C)cc2)C2C=CS(=O)(=O)C2)cc1 (stereo unspecified)	TRHR enhancer-1 41.7 | TRHR enhancer-2 inactive | TRHR agonist-2 inactive
CCOc1ccccc1NC(=S)NC(=O)C1CCCCC1	none
COc1cc2c(cc1OC)C(COc1ccc(F)cc1)N(C(=O)c1ccc(S(=O)(=O)N3CCCC3)cc1)CC2 (stereo unspecified)	none
O=C(NCCc1ccc(Cl)cc1)c1cc(=O)[nH]c2ccccc12	TRHR enhancer-1 42.9 | TRHR enhancer-2 inconclusive | TRHR agonist-2 inactive
COc1ccc(NC(=O)c2ccc3c(=O)n4nc(Nc5cccc(Cl)c5C)sc4nc3c2)cc1	none
COc1cc(/C=C2/C(=O)NN(c3cccc(C)c3)C2=O)ccc1OC(=O)c1ccco1	TRHR enhancer-1 51.5 | TRHR enhancer-2 inactive | TRHR agonist-2 inactive
CC(=O)Nc1sc(/C(C#N)=C/c2ccc(Cl)c(Cl)c2)nc1-c1ccc(C)cc1	D1 antagonist -49, TRHR agonist-1 68, D1 ag 283 | TRHR enhancer-2 inactive | TRHR agonist-2 7.3µM
NC(=O)COC(=O)c1c2c(nc3ccccc13)CCCCC2	TRHR enhancer-1 49.3 | TRHR enhancer-2 inactive | TRHR agonist-2 inactive
Cc1cc(NC(=O)CCN2C(=O)c3ccccc3C2=O)no1	TRHR enhancer-1 56 | TRHR enhancer-2 inactive | TRHR agonist-2 inactive
Nc1c(S(=O)(=O)c2ccccc2)c2nc3ccccc3nc2n1Cc1ccco1	none | TRHR enhancer-2 inactive | TRHR agonist-2 inconclusive
O=C(N/N=C/c1c(O)n(Cc2ccccc2)c(=O)c2ccccc12)c1cccnc1	TRHR agonist-1 30.4, D1 ag 46.8 | TRHR enhancer-2 inactive | TRHR agonist-2 20.6µM
O=C(C1COc2ccccc2O1)N1CCN(c2nc3ccc([N+](=O)[O-])cc3s2)CC1 (stereo unspecified)	none
O=C(CNC(=O)c1ccco1)Nc1ccc(OC(F)F)cc1	TRHR enhancer-1 50.5 | TRHR enhancer-2 inactive | TRHR agonist-2 inactive
CCOc1ccc(NC(C)C(=O)N/N=C/c2cccs2)cc1 (stereo unspecified)	TRHR enhancer-1 50.2 | TRHR enhancer-2 inactive | TRHR agonist-2 inactive
